Rows were chosen to be rich in hits. Some 6% of all compounds tested hit in one or more screens of this group.
D1 potentiator – potentiators of human D1 dopamine receptor. P21728. HEK293 TREx D1 cells, calcium flux, dopamine EC20 potentiation. potentiation, % at 10 µM. 0.036% of 360,000 active. AID 504651; in the data active = potentiation above about 30%; also: 0% is about no effect
Target sequence (P21728 whole entry, looked up): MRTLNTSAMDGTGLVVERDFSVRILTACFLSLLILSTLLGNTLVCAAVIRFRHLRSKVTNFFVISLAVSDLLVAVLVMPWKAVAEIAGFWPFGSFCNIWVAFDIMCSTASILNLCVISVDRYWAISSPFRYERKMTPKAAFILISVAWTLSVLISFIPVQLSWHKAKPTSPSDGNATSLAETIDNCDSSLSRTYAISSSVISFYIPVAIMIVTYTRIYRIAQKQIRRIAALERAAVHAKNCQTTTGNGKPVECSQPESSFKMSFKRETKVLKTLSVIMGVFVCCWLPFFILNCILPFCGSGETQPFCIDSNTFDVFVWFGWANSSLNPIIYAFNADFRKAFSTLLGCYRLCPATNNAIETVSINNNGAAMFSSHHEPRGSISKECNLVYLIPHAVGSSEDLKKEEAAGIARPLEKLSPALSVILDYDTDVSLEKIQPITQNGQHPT
D1 ag – agonists of human D1 dopamine receptor; HEK293 T-REx D1 cells, calcium flux, agonist mode; 1% of 360,000 active; activation, % at 2 µM; P21728; in the data active = activation above about 30%; also: 0% is about no effect
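Tetracycline-induced HEK293 TREx D1 cells, force-coupled to calcium signalling, were dye-loaded with a no-wash calcium kit. Compound was pin-added after a 10 s baseline. Fluorescence was read kinetically at 1 cycle/s for 180 s, with calcium rises flagged as agonism.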
D1 antagonist – blocks dopamine activation of the human D1 receptor. HEK293 TREx D1 cells, calcium flux, dopamine EC80; hits give low values. 3.2% of 360,000 active. P21728. activity change, negative = inhibition, % at 10 µM. AID 504652; in the data active = activity change below about -30%; also: % is scaled to controls: 0 for no effect and ±100 for the full control effect
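Compound effects on dopamine-evoked calcium signalling were measured in tetracycline-induced HEK293 Trex D1 cells. Dopamine at EC80 followed a 180 s compound pre-read, and fluorescence was tracked kinetically for 180 s more.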
D3 antag – antagonists of human D3 dopamine receptor; D3R cells, DiscoveRx beta-arrestin luminescence, antagonist mode; hits give low values; max response, negative = inhibition, %; 2.5% of 360,000 active; in the data active = max response below about -50%; inconclusive = no clear call, values can overlap the other calls; also: % is scaled to controls: 0 for no effect and ±100 for the full control effect
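Cells expressing the human receptor were seeded at 1500 cells/well, incubated overnight at 37 degrees C in 5% CO2, then exposed to library compounds with dopamine controls for 90 minutes at 37 degrees C before luminescent detection.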
DRD3 agonist – agonists of human D3 dopamine receptor; D3R DiscoveRx beta-arrestin cells, luminescence, 90 min; max activation, %; 0.58% of 410,000 active; AID 652048; in the data active = max activation above about 30%; also: 0% is about no effect
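Cells at 1500/well, incubated overnight, then treated with pinned compounds (dopamine as control) for 90 min at 37 degrees C. DiscoveRx reagent added for 30 - 60 minutes at room temperature; luminescence read.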
Active calls of the source: *; ? = inconclusive; . = no result given.

SMILES | D1 potentiator | D1 ag | D1 antagonist | D3 antag | DRD3 agonist
COc1ccc(C(=O)N/N=C(\C)c2ccccn2)cc1OC | -2.5 | 2.7 | -20.1 | -54.1* | -3.8
CCn1cc([N+](=O)[O-])c(C(=O)N2N=C(c3ccc4ccccc4c3)CC2c2cc(Br)ccc2O)n1 (stereo unspecified) | 6.8 | 3.0 | 0.2 | -61.3* | 2.2
O=C(Nc1ccc(F)c(Cl)c1)c1ccccc1 | -7.8 | 21.0 | -46.5* | -0.7 | 12.2
Cc1ccc2c(COC(=O)CNC(=O)c3ccccc3)cc(=O)oc2c1 | -5.0 | 3.9 | -50.2* | 20.8 | -3.2
O=C(CN1C(=O)c2ccccc2S1(=O)=O)NC1CCCC1 | -0.1 | 2.3 | -3.6 | -51.7* | -3.3
Cn1c(Cc2ccc3c(c2)OCO3)nnc1SCC(=O)NC1CCCC1 | -11.2 | 1.2 | -33.4* | . | .
COc1cccc(OCCn2cc(C(=O)c3ccco3)c3ccccc32)c1 | -7.3 | 49.9* | -1.4 | 39.9 | 22.5
Cc1nn(Cc2ccccc2Cl)c2sc(C(=O)Nc3ccccc3N3CCOCC3)cc12 | -4.0 | 3.1 | -37.9* | 45.5 | -17.6
Cc1ccc2nc(C3CCCN(C(=S)Nc4cccc(C)c4C)C3)[nH]c2c1 (stereo unspecified) | -0.4 | 0.8 | 10.9 | -21.3 | -4.3
Cn1c(=O)n(CC#N)c2ccccc21 | -2.6 | 3.2 | 5.0 | 9.0 | 1.1
CCCCN(CC)CCCNC(=O)c1cc2c(=O)[nH]c3ccccc3c2n1C | -1.3 | -0.2 | 2.9 | . | -35.4
CCCS(=O)(=O)c1ncc(Cl)c(C(=O)N2CCN(c3ccc(OC)cc3)CC2)n1 | -2.9 | 0.4 | -5.6 | . | -21.7
NC(=S)Nc1ccc(Oc2ccc(NC(N)=S)cc2)cc1 | -1.8 | 1.4 | -30.3* | -17.2 | 8.3
CCCCOC(=O)CC(CC(=O)OCCCC)(OC(C)=O)C(=O)OCCCC | . | . | . | . | 0.2
Cc1ccc2c(c1)nnn2C1CCN(CC(=O)Nc2ccccc2N2CCOCC2)CC1 | -13.1 | 2.7 | -30.2* | ? | -28.6
C=CCOC(=O)C1=C(C)NC(SCC(=O)Nc2nccs2)=C(C#N)C1c1ccc(Cl)cc1 (stereo unspecified) | -13.7 | 0.5 | -69.6* | 14.9 | -1.6
COc1cc2ccccc2cc1C(=O)N1CCN(c2nc3ccc(F)cc3s2)CC1 | -0.2 | -1.6 | . | . | 10.5
C/C(=N\NC(=O)Cc1ccc(Cl)cc1)c1ccccc1O | -8.2 | 5.9 | -35.8* | -7.7 | -17.2
Oc1ccccc1N1CCN(CC(O)COCc2ccccc2Cl)CC1 (stereo unspecified) | -7.8 | 5.8 | -3.8 | -53.2* | 28.7
C=C(C)Cn1c2ccc(NC(=O)CCc3cccc(Cl)c3)cc2c(=O)n1C | . | . | . | 7.0 | 45.3*
Cc1ccc(C)c(N2CCN(CCCNC(=O)Cn3cccc3C(=O)c3ccccc3)CC2)c1 | -4.4 | 16.8 | 4.0 | -67.6* | -15.7
CCCCCn1ncc2c3sc(C)cc3n(C)c2c1=O | -2.1 | 2.1 | -1.8 | . | .
CCN(CCO)Cc1csc2ccc(Cl)cc12 | -3.5 | 2.6 | 3.5 | 4.4 | 9.9
CCc1ccc2oc(C(=O)NCc3ccncc3)c(C)c2c1 | -4.0 | -0.5 | 0.1 | 30.3 | 0.4
CC(C)c1ccc2nc3sc(C(=O)N4CCc5ccccc5C4)c(N)c3cc2c1 | 0.1 | 30.6* | 1.4 | 48.2 | 4.4
SMILES | D1 potentiator | D1 ag | D1 antagonist | D3 antag | DRD3 agonist
O=C(NC1CCN(Cc2ccccc2)CC1)c1ccccc1 | -21.1 | 1.6 | -18.7 | -80.7* | -19.3
CC(=O)Nc1ccc2nc(SCCOc3ccccc3Cl)sc2c1 | -1.6 | 5.6 | 6.0 | . | 2.7
CCCN(C(=O)CSc1nc2ccccc2n1CC)C1CCS(=O)(=O)C1 (stereo unspecified) | -4.2 | 8.2 | -30.4* | 0.7 | -8.0
CCOc1ccc(C(=O)C(C)OC(=O)c2nc(Cl)ccc2Cl)cc1 (stereo unspecified) | 3.0 | 35.2* | -24.3 | 15.3 | 5.3
COC(=O)CC1c2cc(OC)c(OC)cc2CCN1C(=O)Nc1ccc(C)cc1Cl (stereo unspecified) | 0.3 | 14.6 | -12.6 | . | -20.8
N/C(=N\N=C\c1ccc(O)cc1)c1nonc1N | -4.9 | 7.2 | -5.8 | -18.8 | -0.6
Cc1ccc2oc3c(c(=O)c2c1)C(c1ccc(OCC(N)=O)cc1)N(Cc1ccc2c(c1)OCO2)C3=O (stereo unspecified) | -2.0 | -0.3 | -14.0 | . | -14.9
Cc1ccc(NS(=O)(=O)c2ccc(C(=O)N3CCCCCCC3)cc2)cc1 | -11.6 | 7.6 | -10.9 | -12.5 | 8.1
CC(C)C[C@@H](CNCC(=O)[C@H](Cc1ccccc1)NC(=O)c1[nH]cnc1C(=O)N[C@H](CN)CC(C)C)NC(=O)c1nc[nH]c1C(=O)N[C@@H](CC(=O)O)C(=O)O | . | . | . | ? | -8.8
CC(COc1ccccc1)NN (stereo unspecified) | . | . | . | . | 67.1*
CC1=CC(=O)C(C(C)C)=C/C1=N/OS(=O)(=O)c1ccccc1 | -8.4 | 10.6 | -30.9* | -78.7* | 0.9
CCN(CC)c1c([N+](=O)[O-])c(=O)n(C)c2ccccc12 | 2.8 | -1.5 | 18.3 | 4.8 | 7.5
O=C(OCc1cc(=O)n2nc(C3CC3)sc2n1)c1cccc(NC(=O)c2ccccc2Cl)c1 | -0.7 | 6.0 | 1.2 | . | 6.5
CCOc1ccc(NC(=O)C(NS(=O)(=O)c2ccc3c(c2)CCN3C(C)=O)C(C)C)cc1 (stereo unspecified) | 1.6 | 0.3 | -2.5 | . | 2.3
CCN(CC)S(=O)(=O)c1ccc(NC(=S)NC(=O)CC(C)C)cc1 | -1.9 | 0.1 | -32.9* | -12.2 | -6.8
CC(=O)c1ccc(N2CCN(C(=O)c3cc4c(s3)-c3ccccc3OC4)CC2)cc1 | -5.2 | 0.1 | -64.4* | . | -8.1
COc1cccc(CNC(=O)C2CCC(CNS(=O)(=O)c3ccc4c(c3)CCCC(=O)N4)CC2)c1 (stereo unspecified) | -5.1 | 6.1 | -16.9 | . | 2.3
CCCn1c(=O)c2sccc2n2c(CCCC(=O)N3CCN(c4cccc(Cl)c4)CC3)nnc12 | -3.5 | 2.2 | 5.6 | . | 12.7
CN(C)CCOCCOc1ccc(Cl)cc1C(C)(C)C | -9.4 | 25.9 | -2.8 | ? | -12.2
COc1ccccc1/C=C/C=N/n1c(-c2ccc(F)cc2)n[nH]c1=S | -7.2 | 0.8 | 2.2 | -12.0 | -15.0
CC(C)(C)c1ccc(S(=O)(=O)c2cnc(SCC(=O)Nc3ccc4c(c3)OCCO4)[nH]c2=O)cc1 | 0.1 | 0.4 | -14.2 | . | 0.9
Cc1ccc(NC(=O)c2ccc(CN3C(=O)CCn4nc(C)cc43)cc2)c(Cl)c1 | -2.6 | 0.5 | -33.6* | . | -5.6
CC(=O)n1c(C=Nc2ccc(Cl)cc2)c(O)c2ccccc21 | 1.1 | 39.5* | 1.6 | -0.9 | 0.2
CCN(CC)C(=O)Nc1ccc(OCC(O)CNC(C)(C)C)c(C(C)=O)c1 (stereo unspecified) | . | . | . | . | 1.7

Screening data from PubChem BioAssay.
